Measured values reported in PubChem BioAssay.
Activity calls are given as the source filed them.

Tests used:
Albumin (Bos taurus) = Albumin (Bos taurus) (UniProt P02769); assay: bovine serum albumin binders on microarray, profiling panel, artefact control for SMM control protein annotation, biochemical, small-molecule microarray, Alexa647 label, 635/667 nm fluorescence (AID 1118); details: BSA-A647 binding, fluorescence 635 nm, higher = more signal;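 also: score merges 667 nm emission intensity and signal-to-noise per printed compound spot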
[1] = small-molecule microarray binders of probe aXIP, primary screen, biochemical, NeuroSMM set, 635/667 nm fluorescence (AID 1119); details: higher = more signal, called active from +8 up or from −8 down;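 also: probe is the protein aXip251-270 applied at 1 µg/mL to compound-printed slides; binding of probe to printed compounds measured as 667 nm fluorescence plus signal to noise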
[2] = small-molecule binders of probe aNOTCH3, primary screen, biochemical, small-molecule microarray, 635/667 nm fluorescence (AID 1120); details: higher = more signal;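 also: probe is a biotin-tagged antibody raised against NOTCH3 rather than NOTCH3 protein; score merges spot fluorescence near 667 nm with spot signal to noise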
[3] = small-molecule binders of probe aNOTCH2, primary screen, biochemical, small-molecule microarray, 635/667 nm fluorescence (AID 1121); details: higher = more signal;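 also: score merges feature fluorescence read at 667 nm with its signal to noise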
[4] = biological target: Carbonic anhydrase 2 (Homo sapiens) (UniProt P00918); assay: CAII small-molecule binders, profiling panel, biochemical, small-molecule microarray, Alexa647-labelled CAII (AID 1122); details: CAII-A647 binding fluorescence, higher = more signal
[5] = COS7 lysate on small-molecule microarray, probe aHis, 635 nm (AID 1123); details: COS7 cell lysate, fluorescence, higher = more signal;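 also: z-score combines 667nm fluorescence intensity with signal-to-noise per printed compound spot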
[6] = compound binding in COS7 lysate, probe aLAP1, primary screen, cell lysate, small-molecule microarray (AID 1124); details: probe aLAP1, fluorescence, higher = more signal;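 also: lysate comes from COS7 cells expressing LAP1 and is applied at 0.3 µg/mL; score merges spot fluorescence near 667 nm with signal-to-noise over triplicate slides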
Sam68 (KHDRBS1) = assay: Sam68 small-molecule binders, primary screen, biochemical, small-molecule microarray, 635 nm fluorescence (AID 1125); details: small-molecule microarray binding, higher = more signal;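 also: score merges 667 nm channel intensity with signal to noise over triplicate slides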
[7] = tested on: Chordin-like protein 2 (CHRDL2); assay: CHRDL2 small-molecule binders, primary screen, biochemical, small-molecule microarray, 635 nm fluorescence (AID 1126); details: small-molecule microarray binding, fluorescence 635 nm; higher = more signal;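 also: printed compound slides probed with Chrdl2 protein at 4 µg/mL for 1 h at 4 C; score merges 667 nm emission intensity with signal to noise over three replicate slides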
[8] = biological target: Concanavalin-A (Canavalia ensiformis) (UniProt P02866); assay: ConA small-molecule binders, primary screen, artefact control for SMM control protein annotation, biochemical, small-molecule microarray, Alexa647 label, 635 nm (AID 1127); details: ConA-A647 binding fluorescence, higher = more signal;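 also: z combines 667 nm emission intensity with signal-to-noise across three replicate slides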
Chain of Concanavalin-A (Canavalia ensiformis) (P02866 whole entry, looked up): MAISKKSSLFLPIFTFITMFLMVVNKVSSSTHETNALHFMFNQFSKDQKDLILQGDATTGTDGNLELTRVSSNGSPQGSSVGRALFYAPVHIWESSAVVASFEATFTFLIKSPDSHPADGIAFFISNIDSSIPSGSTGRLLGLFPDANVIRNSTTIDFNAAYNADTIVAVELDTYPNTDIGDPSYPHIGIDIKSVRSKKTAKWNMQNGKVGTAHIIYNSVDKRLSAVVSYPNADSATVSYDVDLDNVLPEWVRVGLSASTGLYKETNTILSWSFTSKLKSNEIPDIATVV

Chain of Albumin (Bos taurus) (P02769 whole entry, looked up): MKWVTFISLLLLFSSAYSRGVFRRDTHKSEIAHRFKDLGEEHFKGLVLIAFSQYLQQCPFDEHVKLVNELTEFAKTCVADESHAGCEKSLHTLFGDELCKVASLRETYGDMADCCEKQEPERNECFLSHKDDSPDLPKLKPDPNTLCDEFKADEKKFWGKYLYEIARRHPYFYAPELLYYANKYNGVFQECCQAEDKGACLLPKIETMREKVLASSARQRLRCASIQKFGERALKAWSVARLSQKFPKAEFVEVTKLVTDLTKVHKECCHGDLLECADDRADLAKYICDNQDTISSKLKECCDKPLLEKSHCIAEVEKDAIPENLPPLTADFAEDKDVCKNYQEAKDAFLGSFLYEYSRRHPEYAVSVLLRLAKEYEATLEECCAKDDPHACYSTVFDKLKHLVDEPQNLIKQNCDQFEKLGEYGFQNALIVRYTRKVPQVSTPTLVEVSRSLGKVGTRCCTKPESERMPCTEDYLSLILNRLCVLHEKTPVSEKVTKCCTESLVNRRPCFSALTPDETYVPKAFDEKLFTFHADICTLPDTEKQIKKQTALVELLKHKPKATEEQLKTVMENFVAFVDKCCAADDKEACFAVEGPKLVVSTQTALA

SMILES	composite z-score (Albumin (Bos taurus))	composite Z-score [1]	composite z-score [2]	composite z-score [3]	composite z-score [4]	composite z-score [5]	composite z-score [6]	composite z-score (Sam68 (KHDRBS1))	composite z-score [7]	composite z-score [8]
CCN(CC)c1ccc(N2CC=CC34O[C@@H]5/C=C\CCC(C)OC(=O)C5[C@H]3C(=O)N(CCCCCCO)[C@@H]4C2=O)cc1 (stereo not given in full)	0.362	0.184 (inactive)	-0.204	-0.224	0.548	-0.039	-0.458	-0.264	-0.143	-0.285
C=CCC(OC(C)=O)[C@@H]1[C@@H](N(Cc2ccc(-c3cccc(C(F)(F)F)c3)o2)C(=O)Cc2ccc(OC)cc2)c2cc(OCCCO)ccc2N1C(=O)Cc1ccc(OC)cc1 (stereo not given in full)	0.478	-0.784 (inactive)	-0.193	-0.193	0.158	0.043	-0.39	-0.399	0.292	-0.947
COCCOC(=O)N1C(=O)[C@@]2(c3cc(C#CCC(C(=O)OC)C(=O)OC)ccc31)[C@H](c1ccc(OCCO)cc1)N1[C@H](c3ccccc3)[C@H](c3ccccc3)OC(=O)[C@H]1[C@@H]2C(=O)NC[C@H](O)c1ccccc1	0.599	-0.33 (inactive)	0.272	-0.132	0.563	2.42	0.41	1.32	0.45	1.01
CO[C@H]1O[C@H](CO)[C@@H](OC(=O)Nc2ccc3c(c2)OCO3)[C@H](OC(=O)Nc2ccc3c(c2)OCO3)[C@H]1OC(=O)Nc1ccc2c(c1)OCO2	0.733	0.204 (inactive)	0.307	-0.0483	0.7	2.73	0.804	1.29	0.138	1.07
COC(=O)[C@@]1(Cc2ccc(F)cc2)[C@H]2c3cc(C(=O)N4CCCC4)n(Cc4ccc(Cl)c(C(F)(F)F)c4)c3C[C@H]2CN1C(=O)c1ccccc1	1.02	0.267 (inactive)	1.53	0.853	0.801	2.89	1.31	1.33	-0.804	1.16
COC(=O)[C@@]1(Cc2ccccc2)[C@H]2c3cc(C(=O)N(C)C)n(Cc4cc(F)c(F)c(F)c4)c3C[C@H]2CN1C(=O)c1ccccc1	1.04	-0.389 (inactive)	0.692	0.289	0.656	2.8	0.525	1.32	-0.801	0.953
COC(=O)c1nc2oc1CC[C@@H](CO)NC(=O)N(C)Cc1cn(nn1)C[C@H](Cc1ccccc1)NC2=O	0.775	-0.275 (inactive)	-0.256	-0.152	0.942	1.02	0.483	0.178	0.376	0.667
Oc1ccc2cc[n+](Cc3cccc(OC(F)(F)F)c3)cc2c1	-0.192	0.587 (inactive)	-0.215	-0.117	0.853	1.58	0.0966	-0.28	0.959	0.373
COc1cc2c(cc1O)C(c1ccc(CN3CCCC3)cc1)N(Cc1sc3ccccc3c1Cl)CC2 (stereo not given)	-0.185	0.0786 (inactive)	0.0394	-0.0861	0.752	0.415	0.179	-0.209	1.05	1.11
[N-]=[N+]=NCc1ccccc1C[C@]1(C(=O)N2CCOCC2)N=C(c2ccc(OCCCO)cc2)O[C@H]1c1ccccc1	0.905	0.271 (inactive)	0.0582	-0.14	0.501	1.07	0.444	0.965	-0.731	1.07
CCCCCN1CC=CC23O[C@@H]4C=CCCOC(=O)C4[C@H]2C(=O)N(CCCO)[C@@H]3C1=O (stereo not given in full)	0.538	0.33 (inactive)	-0.157	-0.155	0.343	-0.0684	0.0581	-0.0504	-0.277	0.121
CN(C)CCCC[C@@H]1NC(=O)[C@@H]2C[C@H](C(=O)NCc3ccc(F)cc3)[C@H](c3cccc(OCCO)c3)N2C1=O	-0.202	-0.398 (inactive)	-0.0311	-0.0598	0.569	2	0.776	1.05	0.991	1.11
C=C(COC)C(=O)CC[C@@H](OC(=O)c1ccccc1-c1ccccc1C(=O)O)c1ccc(CO)o1	-0.651	0.082 (inactive)	-0.154	-0.0817	0.309	1.77	0.447	0.504	1.24	0.865
CCCC[C@H]1C[C@@H]1[C@@H]1N(P(=O)(c2ccccc2)c2ccccc2)[C@](CO)(c2ccccc2)CC12CC2	0.914	-0.0435 (inactive)	0.112	0.281	0.285	2.17	-0.384	0.255	-1.39	0.558
C=CC[C@@]1(C(=O)NCCN2CCOCC2)N=C(c2ccc(OCCCO)cc2)O[C@@H]1c1ccccc1CN=[N+]=[N-]	0.831	-0.0095 (inactive)	-0.434	-0.397	0.556	2.9	0.895	1.2	0.055	0.85
O=C1c2ccccc2[C@](Cc2ccccc2I)(C(=O)O)[C@H](c2ccc(CO)cc2)N1Cc1ccccc1C(F)(F)F	0.449	-0.249 (inactive)	-0.0647	-0.106	0.583	1.91	1.77	0.431	-0.697	0.918
COc1ccc([Si](C)(C)[C@@H]2[C@@H](CC(=O)N3Cc4ccccc4C[C@H]3CO)O[C@]3(C(=O)N(Cc4cccc(N5C(=O)COc6ccccc65)c4)c4ccccc43)[C@H]2C)cc1	0.566	1.33 (inactive)	0.0905	-0.177	0.423	0.629	0.344	1.07	0.692	1.11
